# Experimental data taken from the supplement of paper PMC12067926.
# Key:
# Assay in all cases: relative growth (AUC of 72 h growth curve relative to DMSO control, dAUC) (ratio); higher = more growth (less inhibition), active = hit call of the paper
# Details in all cases: 20 µM;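 active = growth AUC significantly below the DMSO wells by Dunnett test; inactive = the rest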
# [1] = tested on: Aeromonas 1 (Aeromonas sp. AE235)
# Method in brief: (§1)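 Growth was followed as A600, read hourly for 72 h on a plate reader after brief shaking. Isolates from Icelandic stream sediments and Silwood Park soil, and whole sediment communities, were first grown to carrying capacity in Luria–Bertani medium and then diluted 1:100 into 96-well plates with each chemical at 20 µM (1% DMSO). Relative growth (dAUC) is the spline-integrated area under the curve scaled to the mean of the DMSO controls, and the values are averages of three biological replicates.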
# [2] = tested on: Aeromonas 2 (Aeromonas sobria)
# Method in brief: as §1
# [3] = tested on: Aeromonas 3 (Aeromonas popoffii)
# Method in brief: as §1
# [4] = tested on: Argrobacterium 1 (Agrobacterium sp.)
# Method in brief: as §1
# [5] = tested on: Arthrobacter 1 (Arthrobacter humicola)
# Method in brief: as §1
# [6] = tested on: Arthrobacter 2 (Arthrobacter humicola)
# Method in brief: as §1
# [7] = tested on: Arthrobacter 3 (Arthrobacter sp.)
# Method in brief: as §1
# Community 4 = tested on: Community 4
# Method in brief: as §1
# Community 6 = tested on: Community 6
# Method in brief: as §1
# Community 7 = tested on: Community 7
# Method in brief: as §1
# Community 8 = tested on: Community 8
# Method in brief: as §1
# Community 9 = tested on: Community 9
# Method in brief: as §1
# [8] = tested on: Flavobacterium 1 (Flavobacterium glaciei)
# Method in brief: as §1
# [9] = tested on: Flavobacterium 2 (Flavobacterium succinicans)
# Method in brief: as §1
# [10] = tested on: Hymenobacter 1 (Hymenobacter glaciei)
# Method in brief: as §1
# [11] = tested on: Microbacterium 1 (Microbacterium arborescens)
# Method in brief: as §1
# [12] = tested on: Neobacillus 1 (Neobacillus soli)
# Method in brief: as §1
# [13] = tested on: Oryzobacter 1 (Oryzobacter terrae)
# Method in brief: as §1
# [14] = tested on: Paenibacillus 1 (Paenibacillus castaneae)
# Method in brief: as §1
SMILES,relative growth [1],relative growth [2],relative growth [3],relative growth [4],relative growth [5],relative growth [6],relative growth [7],relative growth (Community 4),relative growth (Community 6),relative growth (Community 7),relative growth (Community 8),relative growth (Community 9),relative growth [8],relative growth [9],relative growth [10],relative growth [11],relative growth [12],relative growth [13],relative growth [14]
Fc1ccc([C@]2(Cn3cncn3)O[C@H]2c2ccccc2Cl)cc1 (racemic),0.946 (inactive),0.979 (inactive),0.974 (inactive),0.985 (inactive),0.883 (inactive),0.947 (inactive),0.856 (inactive),0.965 (inactive),1.05 (inactive),1.15 (inactive),1.04 (inactive),0.984 (inactive),0.944 (inactive),0.938 (inactive),0.943 (inactive),1.01 (inactive),0.963 (inactive),1.13 (inactive),0.92 (inactive)
Cc1cc(C)nc(Nc2ccccc2)n1,0.974 (inactive),0.977 (inactive),1.07 (inactive),0.874 (inactive),0.948 (inactive),0.929 (inactive),1.03 (inactive),0.984 (inactive),1.04 (inactive),1.09 (inactive),1.03 (inactive),1.03 (inactive),1.01 (inactive),0.983 (inactive),1.1 (inactive),1.03 (inactive),0.999 (inactive),0.978 (inactive),0.762 (inactive)
O=C(O)c1nc(Cl)ccc1Cl,0.95 (inactive),0.943 (inactive),0.997 (inactive),0.946 (inactive),1.03 (inactive),0.895 (inactive),0.963 (inactive),0.903 (inactive),0.972 (inactive),1.17 (inactive),0.994 (inactive),0.937 (inactive),1.04 (inactive),0.962 (inactive),0.835 (inactive),0.977 (inactive),0.968 (inactive),0.889 (inactive),0.973 (inactive)
CC1(C(=O)Nc2ccc(O)c(Cl)c2Cl)CCCCC1,0.972 (inactive),0.983 (inactive),0.993 (inactive),0.983 (inactive),0.846 (inactive),1.02 (inactive),0.984 (inactive),0.977 (inactive),0.984 (inactive),1 (inactive),0.942 (inactive),1.1 (inactive),0.982 (inactive),0.979 (inactive),0.654 (active),0.995 (inactive),0.99 (inactive),1.04 (inactive),0.954 (inactive)
CCCN(CCC)C(=O)SCc1ccccc1,1.03 (inactive),1.02 (inactive),1 (inactive),1.04 (inactive),1.05 (inactive),0.932 (inactive),1.02 (inactive),0.997 (inactive),0.996 (inactive),1.01 (inactive),1.08 (inactive),1.03 (inactive),0.979 (inactive),0.952 (inactive),1.15 (inactive),1.05 (inactive),1.02 (inactive),1.08 (inactive),1.01 (inactive)
CCOc1ccc(C(C)(C)COCc2cccc(Oc3ccccc3)c2)cc1,1.01 (inactive),1.02 (inactive),1.02 (inactive),1.04 (inactive),1.01 (inactive),0.801 (inactive),0.816 (inactive),0.901 (inactive),0.979 (inactive),1.04 (inactive),1.06 (inactive),0.965 (inactive),0.785 (inactive),0.958 (inactive),0.929 (inactive),1.04 (inactive),0.881 (inactive),1.05 (inactive),0.942 (inactive)
CC(C)OC(=O)Nc1cccc(Cl)c1,0.932 (inactive),0.969 (inactive),1.05 (inactive),0.93 (inactive),0.95 (inactive),1 (inactive),0.964 (inactive),1.11 (inactive),1.13 (inactive),1.07 (inactive),1.01 (inactive),1.09 (inactive),0.971 (inactive),1.03 (inactive),1.09 (inactive),1.04 (inactive),1.09 (inactive),0.999 (inactive),1.12 (inactive)
Fc1ccc(Oc2ccnc3cc(Cl)cc(Cl)c23)cc1,1.01 (inactive),1.03 (inactive),1 (inactive),1.06 (inactive),0.954 (inactive),1.1 (inactive),1.08 (inactive),0.987 (inactive),0.935 (inactive),0.843 (inactive),1.01 (inactive),1.03 (inactive),1.04 (inactive),1.01 (inactive),1.13 (inactive),0.999 (inactive),1.09 (inactive),1.01 (inactive),0.927 (inactive)
CC(C)(C)C(O)(CCc1ccc(Cl)cc1)Cn1cncn1 (stereo not drawn),0.916 (inactive),0.917 (inactive),1.01 (inactive),0.949 (inactive),0.544 (active),0.232 (active),0.39 (active),0.913 (inactive),0.878 (inactive),0.983 (inactive),0.995 (inactive),0.862 (inactive),0.671 (active),0.816 (inactive),1.04 (inactive),1 (inactive),0.945 (inactive),1.41,0.808 (inactive)
CCC(CC)Nc1c([N+](=O)[O-])cc(C)c(C)c1[N+](=O)[O-],0.951 (inactive),0.973 (inactive),0.997 (inactive),0.993 (inactive),0.901 (inactive),0.884 (inactive),1.02 (inactive),0.88 (inactive),0.917 (inactive),1.03 (inactive),1.02 (inactive),0.884 (inactive),1.03 (inactive),0.957 (inactive),0.926 (inactive),1.04 (inactive),0.918 (inactive),1.1 (inactive),0.933 (inactive)
CN/C(=N\[N+](=O)[O-])NCc1cnc(Cl)s1,1 (inactive),0.976 (inactive),0.985 (inactive),0.98 (inactive),0.983 (inactive),0.841 (inactive),0.873 (inactive),0.981 (inactive),0.914 (inactive),1.06 (inactive),1 (inactive),0.871 (inactive),0.869 (inactive),0.939 (inactive),0.958 (inactive),0.983 (inactive),0.85 (inactive),1.05 (inactive),0.961 (inactive)
COc1ccc(-c2ccccc2)cc1NNC(=O)OC(C)C,0.954 (inactive),0.947 (inactive),1.02 (inactive),0.937 (inactive),0.913 (inactive),0.87 (inactive),0.932 (inactive),0.882 (inactive),0.886 (inactive),0.932 (inactive),0.986 (inactive),0.868 (inactive),0.888 (inactive),0.898 (inactive),0.987 (inactive),1.06 (inactive),0.89 (inactive),1.02 (inactive),0.873 (inactive)
CS(=O)(=O)c1cc(C(F)(F)F)ccc1C(=O)c1cnoc1C1CC1,1.02 (inactive),1.01 (inactive),1.04 (inactive),1.01 (inactive),1.1 (inactive),1.08 (inactive),1.04 (inactive),1.14 (inactive),1.13 (inactive),0.983 (inactive),1.02 (inactive),1.09 (inactive),1.01 (inactive),1.07 (inactive),1.04 (inactive),1.02 (inactive),1.06 (inactive),0.94 (inactive),1.13 (inactive)
N#CC(CCc1ccc(Cl)cc1)(Cn1cncn1)c1ccccc1 (stereo not drawn),0.938 (inactive),0.936 (inactive),1.01 (inactive),0.968 (inactive),0.81 (inactive),0.555 (active),0.666 (active),0.946 (inactive),0.958 (inactive),0.96 (inactive),0.951 (inactive),0.939 (inactive),0.846 (inactive),0.856 (inactive),0.861 (inactive),0.909 (inactive),0.905 (inactive),1.02 (inactive),0.947 (inactive)
CCN(CC)c1nc(C)cc(OP(=S)(OC)OC)n1,1 (inactive),0.982 (inactive),1.02 (inactive),1.04 (inactive),0.998 (inactive),0.924 (inactive),0.956 (inactive),1.01 (inactive),0.982 (inactive),0.988 (inactive),1.04 (inactive),1.04 (inactive),1.05 (inactive),0.995 (inactive),1 (inactive),1.03 (inactive),1.03 (inactive),1.06 (inactive),1.02 (inactive)
C#CCOc1ccc(CCNC(=O)C(OCC#C)c2ccc(Cl)cc2)cc1OC (stereo not drawn),0.978 (inactive),0.985 (inactive),1 (inactive),1.05 (inactive),1.04 (inactive),0.935 (inactive),0.953 (inactive),0.951 (inactive),1.02 (inactive),1 (inactive),1.05 (inactive),0.995 (inactive),0.963 (inactive),0.928 (inactive),1.04 (inactive),1.02 (inactive),0.98 (inactive),1.02 (inactive),0.851 (inactive)
CC(C)N(C(=O)COc1nnc(C(F)(F)F)s1)c1ccc(F)cc1,1.04 (inactive),0.994 (inactive),0.973 (inactive),1.02 (inactive),1.05 (inactive),0.894 (inactive),1.02 (inactive),1.04 (inactive),0.92 (inactive),1.13 (inactive),1.02 (inactive),0.986 (inactive),1.01 (inactive),0.927 (inactive),0.849 (inactive),1.04 (inactive),0.965 (inactive),1.16 (inactive),0.899 (inactive)
